# ERAP1 HTS inh: ERAP1 (human) enzyme inhibition | 340,000 compounds, 0.15% hits | recombinant ERAP1, Leu-AMC fluorescence, 60 min | Q9NZ08 | AID 652197 | inhibition, % at 10.7 µM;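 active = mean replicate inhibition of at least 30%, or all replicates individually reaching that 30% level; inactive = mean below 30% and not every replicate reaching it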;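 note: 0% = neutral control wells and 100% = L-leucinethiol positive control wells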
# Casp6 inh: caspase-6 (human) enzyme inhibition. P55212. purified caspase-6, Z-VEID-R110 cleavage fluorescence. inhibition, % at 12.5 µM. 350,000 compounds, 0.53% hits. AID 686996;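 active = mean inhibition across replicates at least about 35%, with every replicate also reaching that limit, limit read from the data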;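 note: 0% = median of neutral control wells and 100% = no fluorescence left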
# Target sequence (P55212 24-179 limits assumed): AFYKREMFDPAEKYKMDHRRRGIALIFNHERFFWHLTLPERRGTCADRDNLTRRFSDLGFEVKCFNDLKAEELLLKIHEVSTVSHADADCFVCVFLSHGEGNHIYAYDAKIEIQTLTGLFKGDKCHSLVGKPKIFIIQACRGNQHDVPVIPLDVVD
# Target sequence (P55212 194-293 limits assumed): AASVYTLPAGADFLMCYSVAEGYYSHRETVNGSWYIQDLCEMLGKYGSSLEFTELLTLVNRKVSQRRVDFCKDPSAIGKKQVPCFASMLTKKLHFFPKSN
# SIRT5 block: inhibitors of human sirtuin-5 desuccinylase; Q9NXA8; Purified SirT5, succinyl-peptide AMC, trypsin-coupled fluorescence; inhibition, % at 15 µM; 330,000 compounds, 1.1% hits; AID 652115; in the data active = inhibition above about 15%
# Target sequence (Q9NXA8 whole entry, looked up): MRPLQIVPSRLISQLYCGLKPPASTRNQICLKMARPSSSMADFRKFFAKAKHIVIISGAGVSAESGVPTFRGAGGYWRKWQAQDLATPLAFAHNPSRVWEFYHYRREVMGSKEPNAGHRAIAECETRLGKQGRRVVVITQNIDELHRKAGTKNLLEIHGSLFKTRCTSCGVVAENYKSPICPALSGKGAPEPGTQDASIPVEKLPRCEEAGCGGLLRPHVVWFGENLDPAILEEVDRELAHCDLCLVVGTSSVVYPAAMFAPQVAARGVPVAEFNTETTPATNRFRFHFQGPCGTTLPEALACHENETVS
# FGF22 binding: FGF22 (human) thermal shift binding; recombinant FGF22 thermal shift, SYPRO orange fluorescence; percent of sucrose octasulfate shift, DMSO zero; Q9HCT0; AID 651658; 340,000 compounds, 1.5% hits; activity (Tm shift, normalised), % at 9.99 µM;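 active = mean Tm shift, scaled 0 neutral to 100 positive control, at about 1.3% or above, every replicate too, limit read from the data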
# Active calls of the source: *; . = no result shown. This is a sample that favours compounds with a hit; in the whole collection about 3.1% have one here.
SMILES,ERAP1 HTS inh,Casp6 inh,SIRT5 block,FGF22 binding
COc1ccc(NC(=O)COc2cccc3c2CCN(Cc2cccnc2)C3=O)cc1,1,-3,17*,0
Cc1ccc(S(=O)(=O)N(C)C[C@H]2Oc3ccc(NC(=O)CCN4CCOCC4)cc3C(=O)N([C@@H](C)CO)C[C@H]2C)cc1,0,1,-2,0
Cc1cccc(C)c1NC(=O)CN(Cc1ccccc1)Cc1ccccc1,2,-4,34*,0
C[C@@H]1CCCCO[C@H](CN(C)S(=O)(=O)c2cn(C)cn2)[C@@H](C)CN([C@@H](C)CO)C(=O)c2cc(NC(=O)Nc3ccc(C(F)(F)F)cc3)ccc2O1,.,.,.,0
CCCNC(=O)C[C@H]1C[C@@H]2c3cc(NC(=O)COC)ccc3O[C@@H]2[C@H](CO)O1,1,-3,-3,0
COc1ccc(-c2ccc3c(c2)C2CC3CCN2C(=O)C(C)(C)C)cc1 (stereo not given),-1,-2,1,0
O=C(Nc1ccccc1F)N1CC(=O)N2[C@H](C1)[C@@H](c1ccc(C#CC3CCCC3)cc1)[C@@H]2CO,.,.,19*,.
COc1ccc(-c2cn(CC[C@H]3CC[C@@H](NC(=O)NC(C)C)[C@@H](CO)O3)nn2)cc1,2,2,-1,0
COc1cc(NC(=O)Cc2ccccc2)c(C(=O)O)cc1OC,-1,0,5,0
O=C(N/N=C/c1ccccc1O)C1SCCCS1,-3,-10,2,0
COc1ccc(OC(=O)N(C)C[C@@H]2OCc3ccccc3-c3ccccc3C(=O)N([C@@H](C)CO)C[C@@H]2C)cc1,-2,2,6,0
O=C(O)c1ccccc1O,-4,.,-4,0
CC(C)(C)c1n[nH]c2c1CCCC2,-4,-1,42*,0
CS(=O)(=O)N(CCC#N)Cc1ccco1,0,-1,16*,0
COc1ccc(CNC(=O)C[C@H]2CC[C@@H]3[C@@H](COc4ccc(NC(=O)C5CC5)cc4C(=O)N3C)O2)cc1,-1,6,10,0
CC(=O)Nc1cccc(NC(=O)CS(=O)(=O)c2cn(CC(=O)N3CCOCC3)c3ccccc23)c1,-4,3,-5,43*
CC1=CC(C)C2(CO)COC(c3cccnc3)C1C2C (stereo not given),-4,-2,0,43*
O=[N+]([O-])c1ccc(NS(=O)(=O)c2ccc(Cl)c(Cl)c2)cc1,3,3,-2,1
Cc1ccc(S(=O)(=O)N(C)C[C@H]2OCCCC[C@H](C)Oc3ccc(NS(=O)(=O)c4ccc(Cl)cc4)cc3C(=O)N([C@H](C)CO)C[C@H]2C)cc1,0,2,26*,0
COc1cc(/C=N/NC(=O)c2cccnc2)ccc1OCC(=O)Nc1ccc(C)cc1,0,-4,-10,44*
Cc1ccc(S(=O)(=O)N(C)C[C@H]2OCCCC[C@H](C)Oc3ccc(NS(=O)(=O)c4ccccc4)cc3C(=O)N([C@@H](C)CO)C[C@@H]2C)cc1,3,-2,19*,0
C/C(=N\NC(=O)c1cccc(N/N=C(\C)c2cc(O)ccc2O)c1)c1cc(O)ccc1O,-4,-3,-2,43*
COc1ccc(-c2ccc3c(c2)C2CC3CCN2Cc2ccc(OC(F)(F)F)cc2)cc1 (stereo not given),2,0,.,43*
CCN(CC)CCNC(=O)c1ccc2c(c1NCCO)C(=O)c1ccccc1C2=O,1,36*,1,0
O=C(Cn1nc(-c2ccccc2)ccc1=O)Nc1ccc(NC(=O)c2ccccn2)cc1,0,-3,0,44*
SMILES,ERAP1 HTS inh,Casp6 inh,SIRT5 block,FGF22 binding
COc1ccc(C#Cc2ccc3c(c2)[C@]2(C(=O)N3)[C@H](c3ccc(O)cc3)N3[C@H](c4ccccc4)[C@H](c4ccccc4)OC(=O)[C@H]3[C@@H]2C(=O)N2CCc3cc(OC)c(OC)cc3C2)cc1,3,-1,-1,1
COc1cccc(CN2CC(C(=O)N3CCCCCCC3)CCC2=O)c1 (stereo not given),-2,2,0,0
COC(=O)N/N=C/c1cn(Cc2ccccc2Cl)c2ccccc12,-1,2,0,0
C[C@@H]1CCCCO[C@H](CN(C)S(=O)(=O)c2ccccc2)[C@@H](C)CN([C@@H](C)CO)C(=O)c2cc(NC(=O)C3CCCCC3)ccc2O1,1,1,16*,.
CC(=O)N(C)c1ccc(N=Cc2cc3c(cc2[N+](=O)[O-])OCO3)cc1,3,36*,.,0
N#Cc1ccc(NC(=O)COC(=O)c2cccc(S(=O)(=O)N3CCCC3)c2)cc1,4,6,.,43*
O=C(NC1CCCCC1)N[C@@H]1CC[C@@H](CCNS(=O)(=O)c2ccc(Cl)cc2)O[C@@H]1CO,0,0,1,0
CC(C)NC(=O)N(C)C[C@@H]1Oc2ccc(NC(=O)C3CCCCC3)cc2CC(=O)N([C@@H](C)CO)C[C@H]1C,-3,0,4,1
O=C(C[C@H]1CC[C@H](NC(=O)CN2CCOCC2)[C@@H](CO)O1)NCCc1ccncc1,0,-1,-1,0
Cc1ccc(S(=O)(=O)N(C)C[C@@H]2OCCCC[C@H](C)Oc3ccc(NS(=O)(=O)c4ccc(F)cc4)cc3C(=O)N([C@@H](C)CO)C[C@@H]2C)cc1,-1,1,20*,0
CN(CC(=O)Nc1ccc(F)c(F)c1F)C(=O)CCc1nc2sc3c(c2c(=O)[nH]1)CCCC3,-2,42*,-2,0
C[C@H](CO)N1C[C@H](C)[C@@H](CN(C)Cc2ccccc2F)Oc2ncc(C3=CCCC3)cc2C1=O,-1,-5,-2,0
Cc1ccc(/C(N)=N/OC(=O)Cc2cccc3ccccc23)cc1,0,0,7,0
COc1ccc(NC(=O)N(C)C[C@H]2Oc3c(NC(=O)NC4CCCCC4)cccc3C(=O)N([C@@H](C)CO)C[C@H]2C)cc1,5,-5,2,.
O=C(COC(=O)c1n[nH]c(=O)c2ccccc12)Nc1ccccc1,0,4,19*,0
O=C(C[C@H]1CC[C@@H]2[C@H](COC[C@H](O)CN2Cc2ccccc2F)O1)N[C@H]1CCN(Cc2ccccc2)C1,3,0,-5,0
CCc1ccc(NS(=O)(=O)c2cc(OC)ccc2OC)cc1,0,58*,-2,0
O=C(N[C@@H]1CC[C@H](CCNS(=O)(=O)c2ccccc2Cl)O[C@H]1CO)c1ccc(F)cc1,-1,2,-1,0
O=C(C[C@H]1CC[C@H]2[C@@H](COC[C@H](O)CN2C(=O)c2ccc(F)cc2)O1)N1CCOCC1,-1,-2,-2,0
C[C@@H]1CN([C@@H](C)CO)S(=O)(=O)c2ccc(-c3ccc(C(=O)N(C)C)cc3)cc2O[C@H]1CN(C)C(=O)C1CCC1,0,1,-2,0
CC(=O)c1c(C)[n+]([O-])c2ccc3c(non3O)c12,-1,19,1,0
